Source: PubChem BioAssay (National Center for Advancing Translational Sciences (NCATS))
HCV inhibitor = HCV inhibition; Huh7.5.1 HCVcc-Cre infection, luciferase reporter, 44 h; Potency, µM (doses to about 41.8 µM), for the others: top-dose activity change, negative = inhibition, usual class: inhibitors; 340,000 tested, 3.4% active; active = well fitted inhibition curve with a large enough effect; inconclusive = small, poorly fitted or top-dose-only effect, or another doubt; inactive = no such curve, though single readings can be large or run the other way; also: potency is read from the fitted curve at half-maximal effect
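Cells seeded at 1,000/well and cultured 4 h, then compounds added followed by HCVcc-Cre virus (~0.5 moi). After 44 h further culture, luciferase substrate was added, plates held 15 min at room temperature, and luminescence read for 15 sec.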
MARV entry inh = blocks Marburg virus binding to or entry into cells. Marburg virus pseudotyped entry inhibition, cell reporter. 300,000 tested, 1.8% active. Potency, µM (titrated, usually from 37.8 µM), for the others: at the top dose activity change, negative = inhibition, hits mostly inhibitors; calls by dose curve; tested in HEK293 cells; also: potency is read from the fitted curve at half-maximal effect
Vaccinia Venus = inhibitors of vaccinia virus (Venus reporter). Vaccinia virus Venus reporter expression, fluorescence. Potency, µM (doses to about 36.5 µM), without a hit: at the highest dose activity change, negative = inhibition, hits mostly inhibitors. 330,000 tested, 0.46% active. AID 720580; calls by dose curve; tested in A549 cells; also: potency is read from the fitted curve at half-maximal effect; nearly all actives have a fitted effect of over 30% in size
Vaccinia mCherry = inhibitors of vaccinia virus infection (mCherry reporter signal). Vaccinia virus mCherry reporter infection, fluorescence. Potency, µM (doses to about 36.5 µM), without a hit: top-dose activity change, negative = inhibition, actives largely listed as inhibitors. 310,000 tested, 0.63% active. AID 720579; calls by dose curve; tested in A549 cells; also: potency is read from the fitted curve at half-maximal effect; nearly all actives have a fitted effect of over 35% in size
HCMV inh = human cytomegalovirus inhibition; HFF cells, HCMV-luciferase reporter, 72 h; active compounds read low; activity change, negative = inhibition, % at 57.5 µM; 410,000 tested, 4.5% active; AID 1259415; in the data active = activity change below about -60%; inconclusive = no clear call, values can overlap the other calls; inactive = above about -39%
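Screen run at 2 compound doses on HFFs infected with reporter HCMV, MOI 1 PFU/cell. Luciferase activity from cell lysates at 72 h post infection gave inhibition relative to buffer-only and Salinomycin wells.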
Lassa entry inh = blocks Lassa virus binding to or entry into cells; Lassa virus pseudotype entry inhibition, cell reporter; AID 540256; 300,000 tested, 1.2% active; Potency, µM (series often up to 37.9 µM), for inactives: at the top dose activity change, negative = inhibition, most hits filed as inhibitors; calls by dose curve; tested in HEK293 cells; also: potency is read from the fitted curve at half-maximal effect; nearly all actives have a fitted effect of over 50% in size
Numbers without * were called inactive; i = inactive; ? = inconclusive; / = not tested or not shown; ! = not active in a repeat; [ ] = dose if it differs, or a comment. An excerpt weighted towards active compounds, which were near 7.8% of everything screened. % is scaled to controls: 0 for no effect and ±100 for the full control effect.

SMILES	HCV inhibitor	MARV entry inh	Vaccinia Venus	Vaccinia mCherry	HCMV inh	Lassa entry inh
COc1cc(-c2c(OC)cccc2OC)cc2c1OCCN(Cc1cn[nH]c1-c1ccc(Cl)cc1)C2	/	/	0%	-4%	/	/
COc1ccc(/C=N/NC(=S)Nc2cccc(C(=O)O)c2)cc1OC	12%	?	-11%	i	-34	?
O=C(Nc1ccc(OCC(F)(F)C(F)F)cc1)c1ccncc1	?	-28%[46.1 µM]	-15%	i	-63*	?
CCOC(=O)c1cnc(SC)nc1N	7%	29%	1%	/	49	11%
O=C1CN(C(=O)CSc2nc(-c3ccccc3)cs2)c2ccccc2N1	?	?	-22%	-28%	-61*	?
Cc1noc(COc2ccccc2OC[C@H](O)CNC(C)(C)C)n1	/	-8%	/	/	/	/
CCc1nn2c(=O)c(F)c(N3CCNCC3)nc2s1	/	/	/	/	-105*	/
CCCn1c2ccccc2c2cnn(CC(=O)NCCc3ccc(C)cc3)c(=O)c21	/	/	-14%	-12%	-2	2%[46.1 µM]
COc1ccc2c(c1)OC(C)CN(CCNC(=O)c1csc(-c3cccs3)n1)C2 (stereo not drawn)	/	/	14%	-6%	/	/
Cc1onc(-c2ccc(Cl)cc2)c1-c1ccnc(SCC(=O)Nc2cc(Cl)cc(Cl)c2)n1	16µM*	7.9µM*	-5%	-6%	-15	?
CN(C)c1nc2cc(Cl)ccc2cc1CN(Cc1ccc2c(c1)OCO2)C(=O)c1ccoc1	/	/	-2%	-9%	/	/
COc1ccccc1N1CCN(CC(O)COc2ccc(C)cc2C(C)(C)C)CC1 (stereo not drawn)	/	?	-20%	-29%	-67*	1%[46.1 µM]
CCNC(=S)NS(=O)(=O)c1ccc(CC)cc1	28%	?	/	/	-95*	0%
COc1ccc(-n2c(C)c([N+](=O)[O-])c3ccc(O)c(CN(C)C)c32)cc1	-30%	?	-9%	/	-92*	-24%
COc1ccc(-n2c(SCC(=O)NC3CCCCC3)nc3c([nH]c4ccccc43)c2=O)cc1	/	/	-2%	-2%	8	12%[46.1 µM]
O=C(NCC(c1cccnc1)N1CCN(c2ccccc2F)CC1)Oc1ccccc1 (stereo not drawn)	21%	-16%	-14%	/	-28	-9%
Cc1cc(C(=O)COC(=O)c2ccccc2O)c(C)n1Cc1cccs1	?	0.82µM*	/	/	-103*	0.33µM*
CCCC1=Nc2cc(C(=O)NCCCN3CCN(C)CC3)ccc2Sc2ccccc21	?	/	/	/	0	/
CCc1ccccc1N1C(=O)/C(=C/c2ccc(N3CCN(C)CC3)o2)C(=O)NC1=S	11%	14%	69%	2%	?	1%
CCn1cc(C(=O)NCc2ccccc2Cl)c(=O)c2cc(S(=O)(=O)N3CCc4ccccc4C3)ccc21	/	1%[46.1 µM]	-7%	-19%	5	-8%[46.1 µM]
O=C(Nc1ccccc1)c1ccccc1OCc1ccc(F)cc1	?	/	/	/	-11	/
CCN(CC)c1ccc(NC(=O)c2cnccn2)cc1S(=O)(=O)Nc1ccc(OC)cc1	8.9µM*	?	?	-19%	-32	?
Cc1ccc(-c2nnc(SCC(=O)N/N=C/c3ccc(C)s3)n2-c2ccccc2)cc1	-16%	?	-21%	-29%	-35	16µM*
CC(C)NC(=O)N1[C@@H]2CN(C(=O)c3ccc(F)cc3)c3ccccc3[C@@H]2[C@@H]1CO	/	/	/	/	-6	/
Cc1cccc(CNC(=O)C2CCN(c3nnc(-n4c(C)ccc4C)s3)CC2)c1	/	-6%[46.1 µM]	-9%	-8%	7	-5%[46.1 µM]
SMILES	HCV inhibitor	MARV entry inh	Vaccinia Venus	Vaccinia mCherry	HCMV inh	Lassa entry inh
Cc1ccc2[nH]c3c(c2c1)CCC[C@H]3C(N)=O	/	5%	/	/	/	/
Cc1nc2ccccc2n1/N=C/c1ccc([N+](=O)[O-])o1	10µM*	15µM*	11µM*	7.9µM*	-67*	?
COc1ccc(CCNc2cc(C)nc3c(-c4ccccc4)cnn23)cc1OC	?	9.2µM*	-20%	-11%	-68*	8.9µM*
C[C@@H]1CN([C@@H](C)CO)C(=O)CCCn2cc(nn2)CO[C@H]1CN(C)C(=O)c1ccc(N2CCN(C)CC2)cc1	/	/	/	/	-20	/
COc1cc(NC(=S)NC2CC2)c(OC)cc1Cl	-23%	0%	-1%	i	-81*	-3%
Cc1ccc(Nc2ccc3cc(S(=O)(=O)N4CCC(C)CC4)ccc3n2)c(Cl)c1	/	/	-18%	-7%	-12	-21%[46.1 µM]
c1csc(-c2nc3c4ccccc4c4ccccc4c3[nH]2)c1	13µM*	?	?	?	-21	-28%
Clc1ccc2[nH]c3c(NCCN4CCOCC4)ncnc3c2c1	?	-20%	-20%	i	-10	?
CCOc1cc(/C=C2\SC(=S)N(N3CCOCC3)C2=O)ccc1O	12%	/	/	/	-8	/
CCOC(=O)c1cc(-c2ccc(OC)cc2)n(CCC(=O)NC2CCN(Cc3ccccc3)CC2)c1C	?	/	?	-22%	141	/
Cc1cccc(Cn2c(COc3ccc(Cl)cc3)nc3ccccc32)c1	/	-16%[46.1 µM]	-6%	-4%	-10	29%[46.1 µM]
Cc1c(C(=O)Nc2cccc(C(F)(F)F)c2)sc2nc3n(c(=O)c12)CCCC3	/	/	-21%	-24%	-16	18%[46.1 µM]
Cc1cc2c([nH]c3ccccc32)c(C)n1	?	?	0%	-24%	?	-18%[46.1 µM]
O=C1OC(Nc2nc(-c3ccc(F)cc3)cs2)c2ccccc21 (stereo not drawn)	-7%	?	?	?	-91*	1%[46.1 µM]
CC(=C\c1ccccc1)/C=C1/SC(=S)N(CCCC(=O)O)C1=O	22%	?	-5%	i	-82*	?
C#CCN(C[C@@H]1[C@@H](OC(=O)NCc2ccco2)[C@@H](OC(=O)NCc2ccco2)Cn2c(=O)ccc(=O)n21)S(=O)(=O)c1ccc(C)cc1	/	/	7.9µM*	?	-101*	/
Cc1ccc(OCC(=O)Nc2cccc(-c3nnc(-c4ccccc4)o3)c2)c(C)c1	?	-13%	/	/	14	?
N#C/C(=C\c1ccc(OCc2ccc(C(=O)O)cc2)cc1)C(=O)N1CCOCC1	10%	0.92µM*	/	/	-4	1.8µM*
COC(=O)[C@@H]1[C@@H](CO)[C@@H]2Cn3c(ccc(Br)c3=O)[C@H]1N2S(=O)(=O)c1cn(C)cn1	/	/	/	/	65	/
CCC1(C2CCN(C(=O)c3coc4c3C(=O)CCC4)CC2)NC(=O)N(CCc2scnc2C)C1=O (stereo not drawn)	/	/	2%	-4%	/	/
Cc1ccc(C)c(N(C(=O)Cn2nnc3ccccc32)C(C(=O)NC(C)(C)C)c2ccsc2)c1 (stereo not drawn)	?	2%	-3%	-9%	-78*	-2%
Cn1nc(CC(=O)Nc2ccc(N3CCN(C(=O)OC(C)(C)C)CC3)cc2)c2ccccc2c1=O	?	21%	-2%	-9%	-79*	0%
COc1cc(C2C(C#N)=C(N)Oc3cc4c(cc32)OCO4)cc(OC)c1OC (stereo not drawn)	26%	?	?	?	-86*	?
COC(=O)Nc1nc2ccc(Oc3ccc(NC(=O)Nc4cccc(Br)c4)cc3)cc2[nH]1	/	/	/	/	/	18µM*
